High-throughput results from PubChem.
15-hLO inh: inhibitors of human 15-lipoxygenase (ALOX15); P16050; purified 15hLO-1, xylenol orange hydroperoxide absorbance; Potency, µM (doses to about 57.1 µM), for the others: at the top dose activity change, negative = inhibition, hits mostly inhibitors; actives 1.4% (n = 74,000); note: nearly all actives have a fitted effect of over 55% in size
Target sequence (P16050 whole entry, looked up): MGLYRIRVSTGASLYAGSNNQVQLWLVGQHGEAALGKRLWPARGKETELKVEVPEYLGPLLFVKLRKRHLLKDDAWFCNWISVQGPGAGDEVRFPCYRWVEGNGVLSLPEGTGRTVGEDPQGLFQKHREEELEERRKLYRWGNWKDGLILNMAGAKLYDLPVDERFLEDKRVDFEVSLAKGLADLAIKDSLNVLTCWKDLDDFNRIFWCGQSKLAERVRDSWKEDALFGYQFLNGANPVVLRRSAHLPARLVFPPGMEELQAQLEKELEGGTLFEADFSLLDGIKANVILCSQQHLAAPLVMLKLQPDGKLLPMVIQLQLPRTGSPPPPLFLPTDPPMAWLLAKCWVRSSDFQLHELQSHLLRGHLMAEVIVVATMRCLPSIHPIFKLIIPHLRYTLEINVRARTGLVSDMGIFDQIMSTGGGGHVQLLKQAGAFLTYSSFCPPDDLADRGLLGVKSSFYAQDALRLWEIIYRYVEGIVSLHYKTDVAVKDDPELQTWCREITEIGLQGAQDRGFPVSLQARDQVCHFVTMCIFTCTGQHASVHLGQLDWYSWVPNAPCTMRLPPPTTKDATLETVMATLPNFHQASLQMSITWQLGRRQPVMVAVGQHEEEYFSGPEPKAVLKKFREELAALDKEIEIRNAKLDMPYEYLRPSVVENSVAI
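Hydroperoxide formed from arachidonic acid (50 uM) by purified human 15hLO-1 (40 nM) oxidizes ferrous iron, and the ferric-xylenol orange complex is read at 573 versus 405 nm. Compounds were preincubated 15 min; reaction ran 6 min at room temperature.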
HADH2 inh: blocks human hydroxyacyl-CoA dehydrogenase type II. Q99714. recombinant HADH2, NADH fluorescence, beta-hydroxybutyryl-CoA. Potency, µM (top dose mostly 57.1 µM), for inactives: at the top dose activity change, negative = inhibition, usual class: inhibitors. actives 3.4% (n = 73,000). AID 886; note: nearly all actives have a fitted effect of over 60% in size
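20 nM HADH2 + cpd, 15 min RT; add 1 mM NAD+/90 uM beta-hydroxybutyryl-CoA; kinetic fluorescence 360/450 nm, 4 min. Tris-HCl pH 9.0, 0.01% Tween-20.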
PK Bst: alters activity of Bacillus stearothermophilus pyruvate kinase. purified pyruvate kinase, luminescence ATP production; ribose 5-phosphate activator present at AC10. Potency, µM. actives 1.2% (n = 51,000); in the data active = potency below about 11 µM; inconclusive = mostly about 12 µM to 25 µM;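 the screen sought inhibitors and activators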;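 note: scaled between full activation by ribose 5 phosphate and full inhibition by luteolin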
ERK AVP inh: blocks ERK signaling stimulated by vasopressin. AID 995. actives 0.99% (n = 72,000). Potency, µM (highest dose often 57.5 µM), for the others: at the highest dose activity, negative = inhibition, usual class: inhibitors. HEK293-V1b, vasopressin-stimulated pERK AlphaScreen; note: nearly all actives have a fitted effect of over 55% in size
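Phosphorylated ERK1/2 detected via AlphaScreen bead proximity in lysates of V1b-expressing HEK293 cells given 25 nM vasopressin for 5 min after 30 min compound exposure (37 °C). AC50 from Hill equation; basal DMSO 0%, vasopressin 100%.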
HSD17B inh: inhibitors of human HSD17B10 dehydrogenase | Q99714 | recombinant HSD17B10, NADH fluorescence kinetic | Potency, µM (top dose mostly 57.1 µM), inactives show at the highest dose activity change, negative = inhibition, usual class: inhibitors | actives 7.6% (n = 75,000) | AID 893;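 note: the protocol describes HADH2 (HSD17B10) and not the HSD17B4 of the title; nearly all actives have a fitted effect of over 70% in size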
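20 nM HADH2, pH 9.0 Tris/Tween; cpd preinc 15 min RT; start w/ 1 mM NAD+ + 90 uM b-hydroxybutyryl-CoA; kinetic fluor ex360/em450 q30s x 4 min; delta last-first.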
FLuc inh: firefly luciferase inhibition; P08659; purified firefly luciferase, luminescence, 8 min; Potency, µM (doses to about 57.1 µM), without a hit: at the highest dose activity change, negative = inhibition, actives largely listed as inhibitors; actives 2.2% (n = 72,000); note: nearly all actives have a fitted effect of over 40% in size
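Luminescence read-out after 8 min at room temperature; enzyme reaction used luciferin plus 10 uM ATP (linear range) in imidazole buffer pH 7.2 with KCl, MgCl2, Tween 20 and BSA. Each sample was run as a titration.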
* marks the source's active call; other numbers are inactive results; i = inactive; ? = inconclusive; . = no result shown; [ ] = another dose, or the depositor's remark. In the library only some 11% were active in any assay of this set; here they are far more common. Unless noted, calls come from the whole dose curve; as a rule, active = well fitted curve in the direction sought with a large enough effect; inconclusive = small, poorly fitted or top-dose-only effect, or another doubt; inactive = no such curve, though single readings can be large; an effect the other way counts as inactive or inconclusive. Unless noted, % is set by controls: 0 for no effect and ±100 for the full control effect; potency is the fitted concentration of half-maximal effect.

SMILES | 15-hLO inh | HADH2 inh | PK Bst | ERK AVP inh | HSD17B inh | FLuc inh
O=c1nc2n(c3sc4c(c13)CCC4)Cc1ccccc1-2 | 11.6% | 31.6µM* | . | -10.0% | 25.1µM* | -1.1%
COc1cc(-c2nn3c(COc4ccccc4)nnc3s2)cc(OC)c1OC | . | . | >25.6 | . | . | 2.0%[25.5 µM]
COc1ccc(NC(=O)c2oc3ccccc3c2NC(=O)c2ccco2)cc1 | -4.3% | -26.8% | ? | 13.1% | -9.5% | ?
CCc1ccccc1O | -2.5% | -6.4% | . | -6.1% | 1.6% | .
COc1cc(OC)cc(C(=O)Nn2c(C)nc3ccccc3c2=O)c1 | 7.6% | 4.7% | >57 | 14.2% | 2.5% | 1.4%
S=C1NC=NC2N=CNC12 (stereo not given) | ? | ? | . | 17.2% | ? | .
COc1ncc2nc(-c3ccccc3)c(=O)n(CCc3ccccc3)c2n1 | -6.6% | 2.9% | . | -19.9% | 25.1µM* | 0.2%[11.4 µM]
Cc1ccc(S(=O)(=O)N2CCOCC(=O)NCCOCCNC(=O)COCC2)cc1 | 0.8% | 3.6% | >57 | 3.8% | 2.5% | 0.8%
Nc1c(S(=O)(=O)O)cc(S(=O)(=O)O)c2ccc(N=Nc3ccccc3)c(O)c12 | 7.9%[11.4 µM] | -4.1%[11.4 µM] | . | -17.2%[11.5 µM] | -11.5%[11.4 µM] | -6.6%[11.4 µM]
COC(=O)C1=CN(C)C=C(C(=O)OC)C1c1ccc(O)c(OC)c1 | -5.9% | -1.0% | >57 | -12.4% | ? | -13.3%
Cc1c(C(=O)OCc2ccccc2)nnn1-c1nonc1N | -7.9% | -1.0% | >57 | 28.7% | 11.9% | 2.3%
CCOC(=O)N1CCN(c2cc(NCCC(=O)O)c3c4c(onc24)-c2ccccc2C3=O)CC1 | -5.4% | -26.7% | i | 16.6% | ? | ?
COc1ccccc1CC(=O)Nc1ccc(-c2nnc(-c3ccco3)o2)cc1 | -25.5% | ? | . | ? | 31.6µM* | -3.7%
O=C(C1CCN(S(=O)(=O)c2cccc3cccnc23)CC1)N1CCCC1 | 9.9% | 3.3% | . | -15.1% | 1.4% | 2.5%
O=C(O)CCCSc1ccccc1 | 8.9%[11.4 µM] | 2.5%[11.4 µM] | . | 20.0%[11.5 µM] | 16.9%[11.4 µM] | 2.5%[11.4 µM]
Cc1ccc(C(=O)CSc2nnc(CNc3nc(-c4ccccc4)cs3)n2C)cc1 | ? | ? | >57 | 12.6µM* | -27.1% | 2.0%
CCn1c(SCC(=O)c2ccc(O)c(O)c2)nnc1-c1ccccc1OC | 15.8µM* | ? | >57 | -9.8% | -24.5% | -0.3%
NC(N)=N[C@H](CC(=O)O)c1ccccc1 | 10.5%[11.4 µM] | 6.1%[11.4 µM] | . | 7.8%[11.5 µM] | 0.6%[11.4 µM] | 0.5%[11.4 µM]
COCCN1C=C(C(=O)OC)C(c2cc(Br)c(OC)c(OC)c2)C(C(=O)OC)=C1 | -16.0%[11.4 µM] | i[11.4 µM] | . | 36.7% | 25.1µM* | -0.5%
CC(=O)OC1CC[C@]2(C)C(CC(OC(C)=O)[C@]3(C)C2CC[C@@]2(C)C(c4ccoc4)OC(=O)C4O[C@]432)C1(C)C (stereo not given in full) | 0.5% | . | . | 20.2% | -5.0% | .
O=C(O)c1cc(S(=O)(=O)Nc2cccc(F)c2)ccc1Cl | 1.0% | -5.7% | . | . | 2.3% | .
O=C(c1ccco1)N1CCN(c2ccc(Cl)c(Cl)c2)CC1 | ? | -13.3% | >57 | -19.7% | 31.6µM* | 0.9%
Nc1ccc(F)cc1F | -3.7% | -1.5% | . | -1.4% | 1.0% | .
CCOC(=O)c1c(C)oc2ccc(NS(=O)(=O)c3ccc4c5c(cccc35)C(=O)N4)cc12 | ? | ? | >57 | ? | -17.2% | 0.3%
